Test results as given in PubChem BioAssay (Tox21).
Unmarked numbers belong to inactive results. Results filed as inconclusive are left out. Active and inactive are the calls of the source. The call rests on the fitted dose curve; in most records, active means well fitted curve in the direction sought with a large enough effect in the repeat runs; inconclusive means weak or mixed curves; inactive means no such curve, though single readings can be large; an effect the other way counts as inactive or inconclusive.
On the % scale 0 is the no-effect control and ±100 the full control effect.

Assay: qHTS assay to identify small molecule HDAC inhibitors - cell viability counter screen (AID 1259365); further: nearly all actives have a fitted effect of over 50% in size
Conditions: HCT-116 viability, CellTiter-Glo ATP luminescence, 2 h; series mostly up to 92.4 µM; activity change, negative = cytotoxicity: at the top concentration
Procedure, shortened: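 Cytotoxicity was gauged in wild-type HCT-116 cells after a brief 2hr treatment with DMSO-dissolved compounds at 37C and 5% CO2, using CellTiter-Glo luminescence developed for 30min at room temperature.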
`O=C(O)Cc1cccc(-c2cc(CCCCCCc3ccc(O[C@H]4O[C@H](CO)[C@@H](O)[C@H](O)[C@@H]4O)c(-c4cccc(CC(=O)O)c4)c3)ccc2O[C@H]2O[C@H](CO)[C@@H](O)[C@H](O)[C@@H]2O)c1` gave an activity change, negative = cytotoxicity of -0.936% [at 0.349 µM]. For `O=S(=O)(O)c1cc(O)ccc1O`, the “activity change, negative = cytotoxicity” value was -2.77%. In the case of `CCCCC(C)C(=O)O` (stereo unspecified), the “activity change, negative = cytotoxicity” value is reported as 1.55%. In the case of `NS(=O)(=O)c1cc2c(cc1Cl)NC(CC1CCCC1)NS2(=O)=O` (stereo unspecified), the “activity change, negative = cytotoxicity” value is reported as -1.14% [at 42.5 µM]. With `CCCCCCCCCCCCCCCCCCN(C)C` the “activity change, negative = cytotoxicity” value was -0.63% [at 42.5 µM]. For `CC(=O)OCC(=O)[C@@]1(O)[C@H](OC(C)=O)C[C@H]2[C@@H]3CCC4=CC(=O)C=C[C@]4(C)[C@@]3(F)[C@@H](O)C[C@@]21C`, the “activity change, negative = cytotoxicity” value was -0.673% [at 42.5 µM]. For `C=CCOCC(O)CCl` (stereo unspecified), the “activity change, negative = cytotoxicity” value was -1.54%. In the case of `CCOC(=O)CCc1ccccc1`, the “activity change, negative = cytotoxicity” value is reported as -0.172%. In the case of `Nc1cc(C(=O)O)ccc1Cl`, the “activity change, negative = cytotoxicity” value is reported as -0.811%. In the case of `c1ccccc1`, the “activity change, negative = cytotoxicity” value is reported as 3.07%. For `FC(F)(F)c1ccc(Cl)cc1Cl`, the “activity change, negative = cytotoxicity” value was 3.02%. In the case of `CC(C)(C)c1ccc(C=O)cc1`, the “activity change, negative = cytotoxicity” value is reported as -1.42%. With `O=C(O)c1ccccc1C(=O)OCc1ccccc1` the “activity change, negative = cytotoxicity” value was 2.45%. With `COc1cc([N+](=O)[O-])ccc1N` the “activity change, negative = cytotoxicity” value was -0.236%. In the case of `C[C@@H]1C[C@H]2[C@@H]3C[C@H](F)C4=CC(=O)C=C[C@]4(C)[C@@]3(F)[C@@H](O)C[C@]2(C)[C@@]1(O)C(=O)CO`, the “activity change, negative = cytotoxicity” value is reported as 2.32% [at 42.5 µM]. For `O=S1(=O)CCCC1`, the “activity change, negative = cytotoxicity” value was 0.546%. For `O=c1[nH]c(=O)c2ccccc2o1`, the “activity change, negative = cytotoxicity” value was 4.65% [at 42.5 µM].

Assay: qHTS assay to identify small molecule agonists of the sonic hedgehog signaling (Shh) pathway - cell viability counter screen (AID 1259366); further: nearly all actives have a fitted effect of over 50% in size; further: potency means the concentration at half of the fitted maximal effect
Conditions: NIH/3T3 Gli1-Luc viability, CellTiter-Fluor, 24 h; series mostly up to 92.4 µM; viability change, negative = cytotoxic: at the top concentration
Procedure, shortened: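 Stable Gli1-Luc NIH/3T3 clone, 2,000 cells/well. Compound exposure 24hr at 37C. Read-out: CellTiter-Fluor fluorescence.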
For `CCCCCCCC/C=C\CCCCCCCC(=O)OC[C@@H](O)[C@H]1OC[C@H](O)[C@H]1O`, the “viability change, negative = cytotoxic” value was 20.2%. With `COc1ccc(NS(=O)(=O)c2ccc(N)cc2)nn1` the “viability change, negative = cytotoxic” value was 4.76% [at 42.5 µM]. In the case of `CC(C)CCO`, the “viability change, negative = cytotoxic” value is reported as 0.438%. In the case of `C=C[Si](C)(C)O[Si](C)(C)C=C`, the “viability change, negative = cytotoxic” value is reported as 5.69%. With `Cc1ccccc1C(=O)N1CC/C(=N\OS(=O)(=O)O)c2ccc(Cl)cc21` the “viability change, negative = cytotoxic” value was -0.693% [at 42.5 µM]. With `COc1ccc(N=Nc2cc(C)c(N=Nc3ccc(S(=O)(=O)O)cc3)cc2OC)cc1` the Potency was 54.5 µM (active). In the case of `CCCCCCCC[Si](OCC)(OCC)OCC`, the “viability change, negative = cytotoxic” value is reported as 0.0267%. For `CNC(=O)C(c1ccccc1)c1ccccc1`, the “viability change, negative = cytotoxic” value was 5.62%. With `CCCCCN(CCCOC)C(=O)C(CCC(=O)O)NC(=O)c1ccc(Cl)c(Cl)c1` (stereo unspecified) the “viability change, negative = cytotoxic” value was -1.04% [at 42.5 µM]. In the case of `CCNC(=O)/C=C/c1cccc(Br)c1`, the “viability change, negative = cytotoxic” value is reported as 4.31% [at 42.5 µM]. For `C[C@H](CCC(=O)NCC(=O)O)[C@H]1CC[C@H]2[C@@H]3[C@H](O)C[C@@H]4C[C@H](O)CC[C@]4(C)[C@H]3C[C@H](O)[C@]12C`, the “viability change, negative = cytotoxic” value was 8.79%. In the case of `NC(Cc1c[nH]c2ccccc12)C(=O)O` (stereo unspecified), the “viability change, negative = cytotoxic” value is reported as 3.77% [at 42.5 µM]. With `NS(=O)(=O)c1ccc(Cl)c(S(N)(=O)=O)c1` the “viability change, negative = cytotoxic” value was -4.81% [at 42.5 µM]. With `COC(=O)CCC(=O)O` the “viability change, negative = cytotoxic” value was -5.57%. For `CC(C)COC(=O)COc1ccc(Cl)cc1Cl`, the “viability change, negative = cytotoxic” value was -0.42%. With `C=C(C)[C@@H]1CC[C@@H](C)C[C@@H]1O` the “viability change, negative = cytotoxic” value was 1.18%. For `Nc1ccc(S(=O)(=O)Nc2ccccn2)cc1`, the “viability change, negative = cytotoxic” value was -0.584% [at 42.5 µM]. Compound `O=C(O)Cc1cccc(-c2cc(CCCCCCc3ccc(O[C@H]4O[C@H](CO)[C@@H](O)[C@H](O)[C@@H]4O)c(-c4cccc(CC(=O)O)c4)c3)ccc2O[C@H]2O[C@H](CO)[C@@H](O)[C@H](O)[C@@H]2O)c1` has a viability change, negative = cytotoxic of 1.74% [at 0.349 µM]. In the case of `CCCCC(C)C(=O)O` (stereo unspecified), the “viability change, negative = cytotoxic” value is reported as 4.84%. In the case of `CCCCCCCCCCCCCCCCCCN(C)C`, the “viability change, negative = cytotoxic” value is reported as -2.59% [at 42.5 µM]. With `CC(=O)OCC(=O)[C@@]1(O)[C@H](OC(C)=O)C[C@H]2[C@@H]3CCC4=CC(=O)C=C[C@]4(C)[C@@]3(F)[C@@H](O)C[C@@]21C` the “viability change, negative = cytotoxic” value was 4.98% [at 42.5 µM]. With `C=CCOCC(O)CCl` (stereo unspecified) the “viability change, negative = cytotoxic” value was 1.72%. In the case of `CCOC(=O)CCc1ccccc1`, the “viability change, negative = cytotoxic” value is reported as -6.37%. With `c1ccccc1` the “viability change, negative = cytotoxic” value was 3.45%. With `FC(F)(F)c1ccc(Cl)cc1Cl` the “viability change, negative = cytotoxic” value was 0.747%. For `CC(C)(C)c1ccc(C=O)cc1`, the “viability change, negative = cytotoxic” value was 0.0545%. For `O=C(O)c1ccccc1C(=O)OCc1ccccc1`, the “viability change, negative = cytotoxic” value was 6.35%. For `COc1cc([N+](=O)[O-])ccc1N`, the Potency was 54.5 µM (active). For `C[C@@H]1C[C@H]2[C@@H]3C[C@H](F)C4=CC(=O)C=C[C@]4(C)[C@@]3(F)[C@@H](O)C[C@]2(C)[C@@]1(O)C(=O)CO`, the “viability change, negative = cytotoxic” value was 3.32% [at 42.5 µM]. For `O=S1(=O)CCCC1`, the “viability change, negative = cytotoxic” value was 2.3%. For `O=c1[nH]c(=O)c2ccccc2o1`, the “viability change, negative = cytotoxic” value was -1.51% [at 42.5 µM].

Assay: qHTS assay to identify small molecule antagonists of the sonic hedgehog signaling (Shh) pathway - cell viability counter screen (AID 1259367); further: nearly all actives have a fitted effect of over 55% in size; further: potency means the concentration at half of the fitted maximal effect
Conditions: NIH/3T3 Gli1-Luc viability, CellTiter-Fluor, 24 h; series mostly up to 92.4 µM; viability change, negative = cytotoxic: at the top concentration
Procedure, shortened: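 Tox21 library chemicals were tested on a Gli1-Luc NIH/3T3 clone (2,000 cells/well) stimulated by conditioned medium; viability was quantified as fluorescence from CellTiter-Fluor reagent added at 23 hr.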
In the case of `CCCCCCCC/C=C\CCCCCCCC(=O)OC[C@@H](O)[C@H]1OC[C@H](O)[C@H]1O`, the “viability change, negative = cytotoxic” value is reported as 8.8%. In the case of `COc1ccc(NS(=O)(=O)c2ccc(N)cc2)nn1`, the “viability change, negative = cytotoxic” value is reported as 1.76% [at 42.5 µM]. With `CC(C)CCO` the “viability change, negative = cytotoxic” value was 0.526%. With `CCS(=O)(=O)CCn1c([N+](=O)[O-])cnc1C` the “viability change, negative = cytotoxic” value was -5.5% [at 42.5 µM]. For `O=C(O)CCNC(=O)c1ccccc1`, the “viability change, negative = cytotoxic” value was 2.44% [at 42.5 µM]. With `C=C[Si](C)(C)O[Si](C)(C)C=C` the “viability change, negative = cytotoxic” value was 0.135%. In the case of `Cc1ccccc1C(=O)N1CC/C(=N\OS(=O)(=O)O)c2ccc(Cl)cc21`, the “viability change, negative = cytotoxic” value is reported as -2.03% [at 42.5 µM]. In the case of `COc1ccc(N=Nc2cc(C)c(N=Nc3ccc(S(=O)(=O)O)cc3)cc2OC)cc1`, the “viability change, negative = cytotoxic” value is reported as 8.65%. With `CCCCCCCC[Si](OCC)(OCC)OCC` the “viability change, negative = cytotoxic” value was 2.21%. For `CNC(=O)C(c1ccccc1)c1ccccc1`, the “viability change, negative = cytotoxic” value was 1.41%. With `CCCCCN(CCCOC)C(=O)C(CCC(=O)O)NC(=O)c1ccc(Cl)c(Cl)c1` (stereo unspecified) the “viability change, negative = cytotoxic” value was 0.334% [at 42.5 µM]. With `CCNC(=O)/C=C/c1cccc(Br)c1` the “viability change, negative = cytotoxic” value was 0.346% [at 42.5 µM]. For `C[C@H](CCC(=O)NCC(=O)O)[C@H]1CC[C@H]2[C@@H]3[C@H](O)C[C@@H]4C[C@H](O)CC[C@]4(C)[C@H]3C[C@H](O)[C@]12C`, the “viability change, negative = cytotoxic” value was -4.41%. For `NC(Cc1c[nH]c2ccccc12)C(=O)O` (stereo unspecified), the “viability change, negative = cytotoxic” value was -0.0196% [at 42.5 µM]. With `O=S(=O)(O)SSS(=O)(=O)O` the “viability change, negative = cytotoxic” value was 7.76%. With `NS(=O)(=O)c1ccc(Cl)c(S(N)(=O)=O)c1` the “viability change, negative = cytotoxic” value was 6.08% [at 42.5 µM]. With `COC(=O)CCC(=O)O` the “viability change, negative = cytotoxic” value was 3.83%. In the case of `CC(C)COC(=O)COc1ccc(Cl)cc1Cl`, the “viability change, negative = cytotoxic” value is reported as 0.443%. For `C=C(C)[C@@H]1CC[C@@H](C)C[C@@H]1O`, the “viability change, negative = cytotoxic” value was 1.38%. For `Nc1ccc(S(=O)(=O)Nc2ccccn2)cc1`, the “viability change, negative = cytotoxic” value was -0.181% [at 42.5 µM]. With `C=CCOC(=O)c1ccc(C(=O)OCC=C)c(C(=O)OCC=C)c1` the “viability change, negative = cytotoxic” value was -1.75%. With `O=C(O)Cc1cccc(-c2cc(CCCCCCc3ccc(O[C@H]4O[C@H](CO)[C@@H](O)[C@H](O)[C@@H]4O)c(-c4cccc(CC(=O)O)c4)c3)ccc2O[C@H]2O[C@H](CO)[C@@H](O)[C@H](O)[C@@H]2O)c1` the viability change, negative = cytotoxic was 3.56% [at 0.349 µM]. For `O=S(=O)(O)c1cc(O)ccc1O`, the “viability change, negative = cytotoxic” value was -0.0682%. With `CCCCC(C)C(=O)O` (stereo unspecified) the “viability change, negative = cytotoxic” value was 0.717%. With `NS(=O)(=O)c1cc2c(cc1Cl)NC(CC1CCCC1)NS2(=O)=O` (stereo unspecified) the “viability change, negative = cytotoxic” value was -0.37% [at 42.5 µM]. With `CCCCCCCCCCCCCCCCCCN(C)C` the “viability change, negative = cytotoxic” value was -2.47% [at 42.5 µM]. In the case of `CC(=O)OCC(=O)[C@@]1(O)[C@H](OC(C)=O)C[C@H]2[C@@H]3CCC4=CC(=O)C=C[C@]4(C)[C@@]3(F)[C@@H](O)C[C@@]21C`, the “viability change, negative = cytotoxic” value is reported as 1.7% [at 42.5 µM]. For `C=CCOCC(O)CCl` (stereo unspecified), the “viability change, negative = cytotoxic” value was 2.87%. For `CCOC(=O)CCc1ccccc1`, the “viability change, negative = cytotoxic” value was 0.484%. With `Nc1cc(C(=O)O)ccc1Cl` the “viability change, negative = cytotoxic” value was -0.542%. With `c1ccccc1` the “viability change, negative = cytotoxic” value was -3.18%. For `FC(F)(F)c1ccc(Cl)cc1Cl`, the “viability change, negative = cytotoxic” value was 1.06%. With `CC(C)(C)c1ccc(C=O)cc1` the “viability change, negative = cytotoxic” value was -0.4%. For `O=C(O)c1ccccc1C(=O)OCc1ccccc1`, the “viability change, negative = cytotoxic” value was 2.11%. For `COc1cc([N+](=O)[O-])ccc1N`, the Potency was 54.5 µM (active). For `C[C@@H]1C[C@H]2[C@@H]3C[C@H](F)C4=CC(=O)C=C[C@]4(C)[C@@]3(F)[C@@H](O)C[C@]2(C)[C@@]1(O)C(=O)CO`, the “viability change, negative = cytotoxic” value was 0.256% [at 42.5 µM]. In the case of `O=S1(=O)CCCC1`, the “viability change, negative = cytotoxic” value is reported as -1.32%. In the case of `O=c1[nH]c(=O)c2ccccc2o1`, the “viability change, negative = cytotoxic” value is reported as 2.98% [at 42.5 µM].
